Values of other authors in PubChem BioAssay AID977611.
Hit rate of the full screen: of about 3,900 compounds, about 3,900 (100%) were called active. Cut-off not given; nearly all actives show Kd up to about 4200 µM. The set was probably picked from earlier hits. This is one part of the list. Where a SMILES comes first, the peptide text is derived from it. Non-standard residues stand in square brackets, D forms with d. Square brackets hold non-standard residues; d marks the D form. Residues, ends and D or L forms follow the SMILES beside them. Peptide text beside a SMILES is read from it. [ ]: non-standard residue; d: D form. Orn(CH(NH2)2) = NC(N)NCCC[C@H](N)C(=O)O; pGlu = O=C1CC[C@@H](C(=O)O)N1

Assay: PubChem AID 977611
Settings: PDB protein-ligand complexes, literature Kd

## CC[C@H](C)[C@H](NC(=O)[C@@H]1CCCN1C(=O)[C@H](CCC(=O)O)NC(=O)[C@H](Cc1ccc(O)cc1)NC(=O)[C@H](CC(=O)O)NC(=O)[C@@H]1CCCN1C(=O)[C@H](CC(N)=O)NC(=O)[C@@H]1CCCN1C(=O)[C@@H](NC(=O)[C@@H]1CCCN1C(=O)[C@@H]1CCCN1)C(C)C)C(=O)N[C@H](C=O)CCCNC(N)N (H-PPVPNPDYEPI[Orn(CH(NH2)2)]-aldehyde)
protein: Epidermal growth factor receptor kinase substrate 8-like protein 1 SH3 domain, PDB entry 2rol
  Kd: 24000 nM (active)

## H-ARYGVSNTSINRK-OH
protein: Protein HTP-1 P84L, PDB entry 4tzq
  Kd: 300 nM (active)
protein: Protein HTP-2, PDB entry 4tzm
  Kd: 200 nM (active)

## H-ATGSARSEGY-OH
protein: WD repeat-containing protein 5, WDR5, PDB entry 4ewr
  Kd: 541 nM (active)

## O=C(CCS)N1CCC(O)(c2ccc(Cl)c(C(F)(F)F)c2)CC1
protein: CREB-binding protein, PDB entry 4i9o
  Kd: 1900 nM (active)

## CSCC[C@H](N)C(=O)N1CCC[C@H]1C(=O)N1CCC[C@H]1C(=O)N[C@H](C(=O)N[C@@H](CC(C)C)C(=O)N1CCC[C@H]1C(=O)N[C@@H](Cc1cnc[nH]1)C(=O)N[C@@H](CCCNC(N)N)C(=O)N[C@@H](CC(=O)O)C(=O)N[C@@H](Cc1c[nH]c2ccccc12)C(=O)O)[C@@H](C)O (H-MPPTLPH[Orn(CH(NH2)2)]DW-OH)
protein: Peroxisomal membrane protein PAS20 (SH3 domain), PDB entry 1n5z
  Kd: 44000 nM (active)

## H-SWVYSPLHYSA-OH
protein: Talin FERM F3 domain, PDB entry 1y19
  Kd: 170 nM (active)

## CC(C)C[C@H](NC(=O)[C@H](Cc1cnc[nH]1)NC(=O)[C@H](CCC(=O)O)NC(=O)[C@H](Cc1c[nH]c2ccccc12)NC(=O)[C@@H](NC(=O)[C@H](Cc1ccc(O)cc1)NC(=O)[C@@H](NC(=O)[C@H](C)NC(=O)[C@@H](N)CC(=O)O)[C@@H](C)O)[C@@H](C)O)C(=O)N[C@@H](C)C(=O)N[C@@H](Cc1c[nH]c2ccccc12)C(=O)N1CCC[C@H]1C(=O)O
protein: The human ?-aminobutyric acid type A (GABAA), PDB entry 3d32
  Kd: 354 nM (active)

## CC(C)C[C@H](NC(=O)CNC(=O)[C@H](CCCNC(N)N)NC(=O)[C@@H](N)CO)C(=O)N[C@@H](CCC(=O)O)C(=O)N[C@H](C(=O)N[C@@H](CO)C(=O)N[C@@H](Cc1cnc[nH]1)C(=O)N[C@@H](CCCNC(N)N)C(=O)N[C@@H](CC(C)C)C(=O)N[C@@H](C)C(=O)N1CCC[C@H]1C(=O)N[C@@H](Cc1c[nH]c2ccccc12)C(=O)O)C(C)C (H-S[Orn(CH(NH2)2)]GLEVSH[Orn(CH(NH2)2)]LAPW-OH)
protein: Telomeric repeat-binding factor 2, PDB entry 4m7c
  Kd: 750 nM (active)

## CC(C)C[C@H](NC(=O)[C@H](CCCNC(N)N)NC(=O)[C@H](CCCNC(N)N)NC(=O)[C@H](CCCCN)NC(=O)[C@H](C)NC(=O)[C@H](CO)NC(=O)CN)C(=O)N[C@@H](Cc1ccccc1)C(=O)NCC(=O)N[C@@H](CCC(=O)O)C(=O)O (H-GSAK[Orn(CH(NH2)2)][Orn(CH(NH2)2)]LFGE-OH)
protein: phospho-CDK2/cyclin A, PDB entry 1h28
  Kd: 300 nM (active)

## CC(=O)N[C@@H](CCCCN)C(=O)N[C@@H](CCCCN)C(=O)N[C@@H](CCCNC(N)N)C(=O)N[C@@H](Cc1ccc(O)cc1)C(=O)N[C@@H](CO)C(=O)N[C@@H](CCCNC(N)N)C(=O)N[C@@H](CCC(=O)O)C(=O)N[C@@H](Cc1ccccc1)C(=O)N[C@@H](CC(C)C)C(=O)N[C@@H](CC(C)C)C(=O)NCC(=O)N[C@@H](Cc1ccccc1)C(N)=O (Ac-KK[Orn(CH(NH2)2)]YS[Orn(CH(NH2)2)]EFLLGF-NH2)
protein: EUKARYOTIC TRANSLATION INITIATION FACTOR 4E, PDB entry 4aza
  Kd: 103 nM (active)

## CC(=O)N[C@H](C(=O)N[C@@H](CCC(N)=O)C(=O)NCC(=O)N[C@@H](CO)C(=O)NCC(=O)N[C@@H](C)C(=O)N[C@@H](Cc1ccccc1)C(=O)NCC(=O)N[C@@H](CCCNC(N)N)C(N)=O)C(C)C (Ac-VQGSGAFG[Orn(CH(NH2)2)]-NH2)
protein: Fab fragment of the mAb 106.3, PDB entry 3e8u
  Kd: 0.38 nM (active)

## H-AAAFSFKKSFKLSGFSFK-OH
protein: Ca2+-Calmodulin, PDB entry 1iwq
  Kd: 8.8 nM (active)

## Cc1n[nH]c(C)c1CCCOc1cc(C(=O)O)ccc1F
protein: Transthyretin (V122I mutation), PDB entry 4hiq
  Kd: 6.2 nM (active)

## OCCOCCOCCOCCOCCOCCOCCOCCOCCOCCOCCOCCOCCOCCOCCOCCOCCOCCOCCOCCOCCOCCOCCOCCOCCO
protein: Prostaglandin-H2 D-isomerase L-PGDS C65A mutant, PDB entry 4oru
  Kd: 210000 nM (active)
protein: Prostaglandin-H2 D-isomerase L-PGDS C65A-K59A double mutant, PDB entry 4orx
  Kd: 297000 nM (active)
protein: Prostaglandin-H2 D-isomerase L-PGDS C65A-K59A double mutant, PDB entry 4ory
  Kd: 297000 nM (active)

## OC[C@@H]1O[C@@H](O[C@H]2[C@H](O[C@@H]3CO[C@@H](O[C@@H]4CO[C@@H](O)[C@H](O)[C@H]4O)[C@H](O)[C@H]3O)OC[C@@H](O)[C@@H]2O)[C@H](O)[C@H]1O
protein: SUGAR TRANSPORTER SOLUTE-BINDING PROTEIN, PDB entry 4c1t
  Kd: 70.8 nM (active)

## OC[C@@H]1O[C@@H](O[C@@H]2[C@@H](O)[C@H](O[C@@H]3CO[C@@H](O)[C@H](O)[C@H]3O)OC[C@H]2O)[C@H](O)[C@H]1O
protein: SUGAR TRANSPORTER SOLUTE-BINDING PROTEIN, PDB entry 4c1u
  Kd: 81 nM (active)

## Nc1[nH]c(=S)nc2nc[nH]c12
protein: 6-hydroxymethyl-7,8-dihydropterin pyrophosphokinase, PDB entry 4m5n
  Kd: 7500 nM (active)

## CC(C)C[C@H](NC(=O)[C@@H]1CCC(=O)N1)C(=O)N[C@@H](Cc1ccc(O)cc1)C(=O)N[C@@H](CCC(=O)O)C(=O)N[C@H](C=O)CC(N)=O (tested in a mixture with another compound) ([pGlu]LYEN-aldehyde)
protein: Sortilin, PDB entry 4po7
  Kd: 85 nM (active)

## C[C@H](NC(=O)[C@@H]1CCCN1)C(=O)N[C@@H](CCCNC(N)N)C(=O)N1CCC[C@H]1C(=O)N1CCC[C@H]1C(=O)N[C@@H](CCCCN)C(=O)N1CCC[C@H]1C(=O)N[C@@H](CCCNC(N)N)C(=O)N1CCC[C@H]1C(=O)N[C@@H](CCCNC(N)N)C(=O)N[C@@H](CCCNC(N)N)C(=O)O (H-PA[Orn(CH(NH2)2)]PPKP[Orn(CH(NH2)2)]P[Orn(CH(NH2)2)][Orn(CH(NH2)2)]-OH)
protein: SH3-domain of CIN85, PDB entry 2bz8
  Kd: 2500 nM (active)

## CC(C)C[C@H](NC(=O)[C@H](CC(N)=O)NC(=O)[C@H](CC(C)C)NC(=O)[C@@H](NC(=O)[C@@H](NC(=O)[C@@H]1CCCN1C(=O)[C@H](CCCNC(N)N)NC(=O)[C@H](CCCCN)NC(=O)[C@@H]1CCCN1)[C@@H](C)O)[C@@H](C)O)C(=O)N[C@@H](Cc1ccccc1)C(=O)O (HELM PEPTIDE1{P.K.[NC(N)NCCC[C@H](N[*:1])C(=O)[*:2]].P.T.T.L.N.L.F}$$$$V2.0)
protein: Mitogen-activated protein kinase 8 isoform 4, PDB entry 1ukh
  Kd: 420 nM (active)

## H-PDYFL-OH
protein: Serine/threonine-protein phosphatase 2A activator PTPA, PDB entry 4ny3
  Kd: 49500 nM (active)

## CC(C)C[C@H](NC(=O)[C@H](CCCCN)NC(=O)[C@H](CCCCN)NC(=O)[C@H](CC(C)C)NC(=O)[C@@H]1CCCN1C(=O)[C@H](CCCCN)NC(=O)[C@@H]1CCCN1)C(=O)N[C@@H](CCCNC(N)N)C(=O)N[C@@H](Cc1ccccc1)C(=O)N[C@@H](CC(=O)O)C(=O)O (H-PKPLKKL[Orn(CH(NH2)2)]FD-OH)
protein: phospho-CDK2/cyclin A, PDB entry 1h25
  Kd: 1800 nM (active)
